Test results as given in PubChem BioAssay (NCATS).
Records with an inconclusive call do not appear. Active and inactive are the calls of the source. The call rests on the fitted dose curve; in most records, active means well fitted cell-killing curve with a large enough effect; inconclusive means small, poorly fitted or top-dose-only effect; inactive means no such curve, though single readings can be large or run the other way.

assay: qHTS of pediatric cancer cell lines to identify multiple opportunities for drug repurposing: Primary screen for OHS-50 cells (AID 1347103); conditions: OHS-50 osteosarcoma viability, CellTiter-Glo luminescence, 48 h; series mostly up to 57.3 µM; activity change, negative = cytotoxic: at the top concentration; further: nearly all actives have a fitted effect of over 40% in size
Excerpt: Drug repurposing or repositioning has been offered as a strategy for drug development in oncology programs. This approach has special potential for childhood cancers and other rare or orphan diseases, where the expected return on new drug development has been a disincentive to pharmaceuticals.
In this project we exploit the poly-pharmacology of drugs to discover new indications via phenotypic screening of a panel of 19 well-characterized cell lines derived from solid tumors seen in children and adolescents. The goal is to identify approved drugs with previously unrecognized anticancer properties that has the potential to reveal new mechanisms and biological processes involved in carcinogenesis or drug resistance. We employed a titration-based paradigm (quantitative high-throughput screening or qHTS), where all compounds were tested at multiple concentrations for their effect on cell viability. Concentration-response curves (CRCs) were derived directly from the primary screen, and both potency and efficacy values were used to identify compounds with robust bioactivity profiles. We screened the NIH Chemical Genomics Center (NCGC) Pharmaceutical Collection (NPC) and Mechanism Interrogation Plate (MIPE) small molecule collections of approved and investigational compounds against these cell lines; and measured metabolically active cells after 48 hours of compound treatment as a proxy for cell viability.
Assay Submitter: Nathalia J. Martinez, National Center for Advancing Translational Sciences, National Institutes of Health, Rockville, MD, USA; email: natalia.martinez@nih.gov
[1] Shen, M et al. Quantitative high-throughput phenotypic screening of pediatric cancer cell lines identifies multiple opportunities for drug repurposing. Oncotarget 2017 Dec 19;9(4):4758-4772. PMID 29435139.
The cells were obtained from University of North Carolina (UNC), Pediatric Preclinical Testing Program (PPT), and Coriell Institute (CI).
qHTS cell viability assay:
Cells were assayed in growth media at a density of 500-1,000 cells/well. Five microliters of cells were dispensed into 1,536-well, white, solid-bottom, TC-treated plates (Greiner Bio One) using a multidrop dispenser and incubated at 37 degrees C, 5% CO2, under a humidified atmosphere for 5 hours. Twenty-three nanoliters of compounds and controls (neutral control DMSO or positive control bortezomib at final concentration of 2.3 µM) were subsequently transferred by Kalypsys pintool. For primary screens, the MIPE collection was tested at 11-point dilutions (final concentrations range from 0.78 nM to 46 µM) and the NPC collection at 8-point dilutions (final concentrations range from 0.59 nM to 46 µM). Compounds tested in follow-up screens were assayed at 11-point dilutions. Cells were incubated for 48 hours, followed by addition of 3 µL of CellTiter-Glo (Promega). After a 15 min incubation at room temperature, samples were analyzed for luminescence intensity using a ViewLux High-throughput CCD imager equipped with clear filters.

Row | Compound | activity change, negative = cytotoxic
1 | O=C(O)Cc1cn(-c2ccccc2)nc1-c1ccc(Cl)cc1 | 13.3% (inactive)
2 | CCC(C)(CN(C)C)OC(=O)c1ccccc1 (stereo not given) | 7.21% (inactive)
3 | NCc1ccc(S(N)(=O)=O)cc1 | 3.29% (inactive)
4 | COc1ccccc1Oc1c(NS(=O)(=O)c2ccc(C(C)(C)C)cc2)nc(-c2ncccn2)nc1OCCO | 7.69% (inactive)
5 | Cc1c(C)c2c(c(C)c1OC(=O)c1cccnc1)CC[C@@](C)(CCC[C@H](C)CCC[C@H](C)CCCC(C)C)O2 | 4.88% (inactive)
6 | CCCCCOC(=O)Nc1nc(=O)n([C@@H]2O[C@H](C)[C@@H](O)[C@H]2O)cc1F | 19.2% (inactive)
7 | CCCCCCCCCCOc1cc2c(=O)c(C(=O)OCC)c[nH]c2cc1OCC | -4.02% [at 6.18 µM] (inactive)
8 | CCOC(=O)[C@H](CCc1ccccc1)N[C@@H](C)C(=O)N1CCC[C@H]1C(=O)O | 73.4% (inactive)
9 | N[C@@H](Cc1ccc(O)cc1)C(=O)O | 9.85% [at 11.5 µM] (inactive)
10 | CCCCCC(N)=O | 11.4% (inactive)
11 | C[C@@H]1O[C@@H](OC[C@H]2O[C@@H](Oc3c(-c4ccc(O)c(O)c4)oc4cc(O)cc(O)c4c3=O)[C@H](O)[C@@H](O)[C@@H]2O)[C@H](O)[C@H](O)[C@H]1O | 18.4% (inactive)
12 | Cc1[nH]c(C)c(Cl)c(=O)c1Cl | 5.76% [at 19.7 µM] (inactive)
13 | CCN(CC)CCc1nc(-c2ccccc2)no1 | 20.7% (inactive)
14 | C[C@@H](c1ncncc1F)C(O)(Cn1cncn1)c1ccc(F)cc1F (stereo not given in full) | -7.85% (inactive)
15 | c1ccc2[nH]ccc2c1 | 10.8% (inactive)
16 | CN1C[C@@H]2C[C@H]1CN2c1cc2c(cc1F)c(=O)c(C(=O)O)cn2C1CC1 | 107% [at 19.7 µM] (inactive)
17 | C/C(=C(\CCO)SS/C(CCO)=C(\C)N(C=O)Cc1cnc(C)nc1N)N(C=O)Cc1cnc(C)nc1N | 10.2% (inactive)
18 | CCCCCCCC(=O)OCC(O)CO (stereo not given) | -6.92% (inactive)
19 | O[C@@H]1CO[C@H]2[C@@H]1OC[C@@H]2O | -6.83% (inactive)
20 | COc1ccc(NS(=O)(=O)c2ccc(N)cc2)nn1 | 22.8% (inactive)

Row | Compound | activity change, negative = cytotoxic
21 | CC(C)=CCC/C(C)=C/CO | 2.22% (inactive)
22 | COc1ccc(O)cc1 | -24.5% (inactive)
23 | CN1CCN(C(=O)C2CCCCC2)CC1 | 8.11% (inactive)
24 | O=C1CC[C@@H](C(=O)O)N1 | -8.96% (inactive)
25 | CN[C@@H]1[C@H](O)[C@H](NC)[C@H]2O[C@@]3(O)C(=O)C[C@@H](C)O[C@H]3O[C@@H]2[C@H]1O | 114% (inactive)
26 | CCCCC1(COC(=O)CCC(=O)O)C(=O)N(c2ccccc2)N(c2ccccc2)C1=O | 9.16% (inactive)
27 | Cc1cc(O)cc(C)c1Cl | -4.23% (inactive)
28 | Cc1cc(C)nc(NS(=O)(=O)c2ccc(N)cc2)n1 | 3.8% (inactive)
29 | C[n+]1ccccc1/C=N/O | 8.26% (inactive)
30 | CN1C(=O)CC(c2ccccc2)C1=O (stereo not given) | -7.02% (inactive)
31 | O=c1[nH]c2cc(C(F)(F)F)c(N3CCOCC3)cc2n(CP(=O)(O)O)c1=O | -12.9% (inactive)
32 | Cc1c(Cn2ccnc2)c2ccccc2n1CCC(=O)O | 25.2% (inactive)
33 | OCC(O)CS (stereo not given) | 15.4% (inactive)
34 | CCOc1cc(NC(C)=O)ccc1C(=O)OC | -3.9% (inactive)
35 | CC(N)CCCC(C)(C)O (stereo not given) | 6.11% (inactive)
36 | NC(=O)c1ccc([N+](=O)[O-])cc1Cl | 13.1% (inactive)
37 | CC[N+](C)(CC)CCOC(=O)C1c2ccccc2Oc2ccccc21 | 7.42% (inactive)
38 | CC(=O)Nc1ccccc1 | 4.94% (inactive)
39 | CC[C@]12CCCN3CCc4c(n(c5ccccc45)[C@@](O)(C(=O)OC)C1)[C@@H]32 | -21.1% (inactive)
40 | O=C(O)c1ccccc1C(=O)Nc1ccc(S(=O)(=O)Nc2nccs2)cc1 | -11% (inactive)
